Experimental data: PubChem BioAssay
A number with no mark means an inactive call. For some of these results: Results with a measured potency or affinity are listed apart. Calls of active or inactive are those of the source. Unless noted, how the calls were made is not given here.

What was measured:
[1] = antimalarial activity against Dd2 strain (AID 2302;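 active means growth inhibition above 50% at the single 2 µM test dose, taken to imply half-maximal potency below 2 µM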;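 further: 0% = DMSO untreated growth and 100% = chloroquine plus artemisinin killed control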); conditions: P. falciparum Dd2 in RBCs, LDH growth readout, 72 h; at 2 µM; stronger effect = higher value
[2] = HepG2 cytotoxicity, primary screen, cytotoxicity control for P. falciparum antimalarial project, cell-based, ATP luminescence (AID 2303;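 active means inhibition above 50%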;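 further: 0% = DMSO wells and 100% = digitonin-killed cells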); conditions: HepG2 viability, 24-48 h, at 10 µM, stronger effect = higher value
[3] = target: L-lactate dehydrogenase (Plasmodium falciparum (isolate CDC / Honduras)) (UniProt Q27743); assay: PfLDH activity inhibition – cell lysate, 3D7 strain, counter-screen for P. falciparum growth inhibition project (AID 2304);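 further: 0% = vehicle and 100% = reference inhibitor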; conditions: P. falciparum 3D7 crude extract, LDH APAD/NBT absorbance; at 2 µM; stronger effect = higher value
[4] = inhibition of 3D7 malaria parasite growth – strain 3D7 (AID 2306);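 further: 0% = DMSO wells and 100% = chloroquine plus artemisinin control wells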; conditions: P. falciparum 3D7 erythrocytic growth, LDH absorbance, 72 h; at 2 µM; stronger effect = higher value
[5] = target: Calcium-dependent protein kinase 1 (Plasmodium falciparum (isolate 3D7)) (UniProt P62344); assay: PfCDPK1 kinase inhibitors, biochemical, TCAMS library (AID 1159585; cut-off not given, nearly all actives have IC50 up to about 0.98 µM;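 further: inhibitors leave more ATP so luminescence rises with inhibition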); conditions: recombinant PfCDPK1, Kinase-Glo ATP depletion luminescence
[6] = target: Plasmodium falciparum protein kinase 6 (PK6, PF3D7_1337100) (UniProt Q8IDW1); assay: PfPK6 kinase inhibitors, biochemical, TCAMS library (AID 1159586); conditions: recombinant PfPK6, Kinase-Glo ATP depletion luminescence
[7] = target: Protein kinase 7 (PK7), Plasmodium falciparum 3D7 (PF3D7_0213400) (UniProt Q7YTF7); assay: inhibition of Plasmodium PK7 catalytic activity – biochemical, TCAMS antimalarial set, Kinase-Glo luminescence (AID 1159587); conditions: recombinant PfPK7, Kinase-Glo ATP depletion luminescence
[8] = target: Calcium-dependent protein kinase 4 (Plasmodium falciparum (isolate 3D7)) (UniProt Q8IBS5); assay: PfCDPK4 kinase inhibitors, biochemical, TCAMS library (AID 1159588; cut-off not given, nearly all actives have IC50 up to about 0.91 µM); conditions: recombinant PfCDPK4, Kinase-Glo ATP depletion luminescence
Sequence of Calcium-dependent protein kinase 4 (Plasmodium falciparum (isolate 3D7)) (Q8IBS5 whole entry, looked up): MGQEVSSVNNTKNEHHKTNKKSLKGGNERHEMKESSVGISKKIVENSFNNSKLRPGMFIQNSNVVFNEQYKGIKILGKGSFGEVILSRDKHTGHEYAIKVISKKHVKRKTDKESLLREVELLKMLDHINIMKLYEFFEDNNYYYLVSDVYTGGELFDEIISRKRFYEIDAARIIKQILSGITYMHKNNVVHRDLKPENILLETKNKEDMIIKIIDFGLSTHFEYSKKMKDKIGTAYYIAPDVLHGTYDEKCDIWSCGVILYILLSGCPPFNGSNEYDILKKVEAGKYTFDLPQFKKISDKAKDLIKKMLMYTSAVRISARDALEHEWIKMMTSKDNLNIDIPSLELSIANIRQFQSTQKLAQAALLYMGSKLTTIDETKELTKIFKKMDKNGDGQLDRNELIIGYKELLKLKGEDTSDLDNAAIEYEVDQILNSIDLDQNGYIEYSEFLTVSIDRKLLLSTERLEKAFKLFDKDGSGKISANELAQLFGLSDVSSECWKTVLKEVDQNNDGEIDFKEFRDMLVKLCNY

Sequence of Calcium-dependent protein kinase 1 (Plasmodium falciparum (isolate 3D7)) (P62344 whole entry, looked up): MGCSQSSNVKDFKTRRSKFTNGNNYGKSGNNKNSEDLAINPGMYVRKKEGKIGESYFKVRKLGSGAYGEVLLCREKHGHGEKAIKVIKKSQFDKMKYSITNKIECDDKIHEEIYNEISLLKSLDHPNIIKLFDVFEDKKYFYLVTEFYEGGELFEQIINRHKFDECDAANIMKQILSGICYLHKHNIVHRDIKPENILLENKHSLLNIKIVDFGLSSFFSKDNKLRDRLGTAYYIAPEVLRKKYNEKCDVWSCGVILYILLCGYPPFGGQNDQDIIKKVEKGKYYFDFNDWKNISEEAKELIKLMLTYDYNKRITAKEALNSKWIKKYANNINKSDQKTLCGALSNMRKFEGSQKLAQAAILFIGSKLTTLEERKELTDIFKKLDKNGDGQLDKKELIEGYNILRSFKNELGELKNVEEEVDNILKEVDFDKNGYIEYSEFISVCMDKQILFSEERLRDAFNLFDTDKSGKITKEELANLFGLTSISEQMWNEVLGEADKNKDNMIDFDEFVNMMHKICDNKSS
Sequence of Plasmodium falciparum protein kinase 6 (PK6, PF3D7_1337100) (Q8IDW1 1-305): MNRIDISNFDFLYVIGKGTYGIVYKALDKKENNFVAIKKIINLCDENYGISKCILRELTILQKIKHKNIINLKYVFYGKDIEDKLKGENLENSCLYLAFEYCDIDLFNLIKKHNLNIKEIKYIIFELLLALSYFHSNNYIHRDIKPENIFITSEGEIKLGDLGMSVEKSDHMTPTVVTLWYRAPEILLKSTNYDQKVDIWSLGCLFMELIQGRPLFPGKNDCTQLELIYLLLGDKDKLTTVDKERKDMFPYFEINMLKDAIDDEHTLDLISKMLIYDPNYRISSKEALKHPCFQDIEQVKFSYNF
Sequence of Protein kinase 7 (PK7), Plasmodium falciparum 3D7 (PF3D7_0213400) (Q7YTF7 1-343): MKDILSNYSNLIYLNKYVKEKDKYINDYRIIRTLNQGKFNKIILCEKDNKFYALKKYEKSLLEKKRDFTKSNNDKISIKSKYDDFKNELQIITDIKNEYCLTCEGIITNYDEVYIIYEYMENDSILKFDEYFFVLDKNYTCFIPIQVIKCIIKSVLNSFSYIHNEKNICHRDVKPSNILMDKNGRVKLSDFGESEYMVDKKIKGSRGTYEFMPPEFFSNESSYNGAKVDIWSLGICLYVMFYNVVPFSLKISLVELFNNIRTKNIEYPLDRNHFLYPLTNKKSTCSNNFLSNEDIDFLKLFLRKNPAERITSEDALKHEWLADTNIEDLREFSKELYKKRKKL
Sequence of L-lactate dehydrogenase (Plasmodium falciparum (isolate CDC / Honduras)) (Q27743 whole entry, looked up): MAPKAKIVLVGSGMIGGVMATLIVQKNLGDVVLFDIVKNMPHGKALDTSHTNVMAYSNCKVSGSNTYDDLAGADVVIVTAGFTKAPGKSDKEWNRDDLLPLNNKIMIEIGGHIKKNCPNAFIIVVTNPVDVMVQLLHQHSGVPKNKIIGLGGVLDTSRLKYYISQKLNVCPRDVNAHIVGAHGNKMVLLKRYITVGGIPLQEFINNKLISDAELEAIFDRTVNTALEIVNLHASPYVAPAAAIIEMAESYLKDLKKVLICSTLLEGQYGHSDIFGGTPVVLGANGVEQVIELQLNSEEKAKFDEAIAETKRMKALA

SMILES	growth inhibition [1]	inhibition [2]	inhibition [3]	growth inhibition [4]	outcome [5]	outcome [6]	outcome [7]	outcome [8]
OC(COCc1ccc(-c2ccccc2)cc1)CN1CCCCC1 (stereo not drawn)	75% (active)	13%	-1%	99% (active)	inactive	inactive	inactive	inactive
O=C(Nc1ccc(C(F)(F)F)cc1)c1cccc(S(=O)(=O)NC2CCN(CC3CCCCC3)CC2)c1	12%	18%	-3%	99% (active)	inactive	inactive	inactive	inactive
Cc1nc(Nc2ccncc2)cc(-c2ccncc2)n1	3%	6%	-2%	100% (active)	inactive	inactive	inactive	inactive
CN(c1ccc(NC(=O)c2ccc(F)cc2)cc1)C1CCN(Cc2cccc(F)c2)C1 (stereo not drawn)	74% (active)	3%	-2%	81% (active)	inactive	inactive	inactive	inactive
COc1cccc(OC(C)(C)c2nc(N[C@@H](C)c3ccccc3)c3cn[nH]c3n2)c1	69% (active)	44%	-4%	89% (active)	inactive	inactive	inactive	inactive
CN(C)c1ccc(CN2CCC(NC(=O)c3ccc(-c4ccccc4F)s3)CC2)cc1	27%	41%	-3%	86% (active)	inactive	inactive	inactive	inactive
CN(C)C(=O)c1cc(CNCc2ccccc2)ccc1-c1cccc(CNCc2ccc(-c3ccccc3)cc2)c1	12%	27%	-3%	90% (active)	inactive	inactive	inactive	inactive
COc1ccc(CCN(C)CCCOc2ccc(NC(=O)c3cccc4c(=O)c5ccccc5[nH]c34)cc2)cc1OC	45%	80% (active)	1%	94% (active)	inactive	inactive	inactive	inactive
C=C[C@]1(C)C[C@@H](OC(=O)CS[C@H]2CN3CC[C@H]2C3)[C@@]2(C)C3C(=O)CC[C@@]3(CC[C@H]2C)[C@@H](C)[C@@H]1O (stereo partly drawn)	75% (active)	18%	4%	91% (active)	inactive	inactive	inactive	inactive
Cc1ccc(NC(=O)c2ccc(N3CCN(c4ccncc4)CC3)cc2)cc1F	79% (active)	47%	-1%	100% (active)	inactive	inactive	inactive	inactive
FC(F)(F)CNc1nc(Nc2ccc3ncccc3c2)nc2[nH]ccc12	83% (active)	37%	0%	87% (active)	inactive	inactive	inactive	inactive
CCC(C)OC(=O)C1=C(C)NC2=C(C(=O)CC(c3ccc(OC)c(OC)c3)C2)C1c1cccc(O)c1 (stereo not drawn)	98% (active)	-8%	0%	100% (active)	inactive	inactive	inactive	inactive
c1ccc(C(c2ccccc2)N2CCC(NCc3ccc(OCCCN4CCCCC4)cc3)CC2)cc1	101% (active)	74% (active)	4%	100% (active)	inactive	inactive	inactive	inactive
C[C@@H]1CN(c2cnn(C/C=C/c3ccc(NC(=O)c4ccc(Cl)cc4)cc3)c(=O)c2Cl)C[C@H](C)N1	82% (active)	25%	-2%	88% (active)	inactive	inactive	inactive	inactive
O=C(CC(c1ccccc1)c1ccccc1O)N1CCOCC1 (stereo not drawn)	5%	30%	0%	84% (active)	inactive	inactive	inactive	inactive
COc1ccc(OCCCCON2C(N)=NC(N)=NC2(C)C)cc1	95% (active)	54% (active)	4%	92% (active)	inactive	inactive	inactive	inactive
CCn1c(Cc2ccccc2)nnc1Sc1ccc([N+](=O)[O-])c(C#N)c1	72% (active)	8%	-5%	93% (active)	inactive	inactive	inactive	inactive
O=C(NC1CCCCC1)N(Cc1ccc(-c2cccc(CNC3CCCC3)c2)cc1)C1CCN(Cc2ccccc2)CC1	59% (active)	52% (active)	3%	95% (active)	inactive	inactive	inactive	inactive
CC(C)(C)S[C@H]1S[C@H](SC(C)(C)C)[C@@H](OC(=O)c2ccccc2)C(OC(=O)c2ccccc2)[C@H]1OC(=O)c1ccccc1 (stereo partly drawn)	45%	-2%	5%	95% (active)	inactive	inactive	inactive	inactive
CC(CN1CCN(C)CC1)C(=O)Nc1cccc(-c2ccc(-c3nc4ccc(C(F)(F)F)cc4[nH]3)cc2)c1 (stereo not drawn)	98% (active)	11%	-2%	101% (active)	inactive	inactive	inactive	inactive
CC(C)COc1ccc(Cl)cc1Nc1nc(-c2nc3ccccc3[nH]2)cs1	29%	2%	0%	96% (active)	inactive	inactive	inactive	inactive

SMILES	growth inhibition [1]	inhibition [2]	inhibition [3]	growth inhibition [4]	outcome [5]	outcome [6]	outcome [7]	outcome [8]
O=C1C(c2ccccc2)=C(Nc2cccc(OC(F)(F)C(F)F)c2)c2ccccc21	96% (active)	-5%	0%	96% (active)	inactive	inactive	inactive	inactive
CCc1ccc(-c2nc3cc(NC(=O)c4ccc([N+](=O)[O-])o4)ccc3o2)cc1	80% (active)	4%	3%	97% (active)	inactive	inactive	inactive	inactive
COc1ccc(C=NNc2cc(C)nc3ccccc23)c2ccccc12	69% (active)	26%	-1%	99% (active)	inactive	inactive	inactive	inactive
CCN(CC)CCN(Cc1ccc(-c2ccc(C(F)(F)F)cc2)cc1)C(=O)Cn1c(SCc2ccc(F)cc2)nc(=O)c2sccc21	65% (active)	51% (active)	-1%	101% (active)	inactive	inactive	inactive	inactive
COc1ccc2nc3cc(Cl)ccc3c(Nc3ccc(C(=O)O)cc3)c2c1	95% (active)	-7%	6%	94% (active)	inactive	inactive	inactive	inactive
CN(C)Cc1cccc(-c2ccc(NC(=O)c3ccc4c(=O)n(CC5CCCO5)cnc4c3)cc2)c1 (stereo not drawn)	14%	28%	0%	97% (active)	inactive	inactive	inactive	inactive
Nc1nc(N)c2c(ccc3c2ccn3Cc2ccccc2)n1	94% (active)	64% (active)	-8%	96% (active)	inactive	inactive	inactive	inactive
Cc1noc(C)c1-c1cccc(CNCc2cccc(-c3cccc(-c4nc5ccc(C(F)(F)F)cc5[nH]4)c3)c2)c1	95% (active)	18%	5%	101% (active)	inactive	inactive	inactive	inactive
COc1ccc(C(O)CNC(C)CCc2ccc(F)cc2)cc1C(F)(F)F (stereo not drawn)	98% (active)	92% (active)	3%	99% (active)	inactive	inactive	inactive	inactive
CCCCCN1C(=O)C(c2ccccc2)(c2ccccc2)N=C1N	68% (active)	18%	-1%	97% (active)	inactive	inactive	inactive	inactive
COc1cc(NCC(C)CNCc2cn(Cc3ccccc3)c3ccccc23)nc2ccccc12 (stereo not drawn)	55% (active)	21%	-6%	90% (active)	inactive	inactive	inactive	inactive
Fc1ccccc1C=NNc1ccnc2ccccc12	26%	8%	0%	94% (active)	inactive	inactive	inactive	inactive
COc1ccc(-c2cccc(NC(=O)c3cccc(C#N)c3)c2)cc1CN1CCN(C)CC1	16%	25%	-2%	91% (active)	inactive	inactive	inactive	inactive
CC(C)(C)c1cc(NC(=O)c2ccc(Cl)c([N+](=O)[O-])c2)cc(C(C)(C)C)c1	7%	-4%	4%	93% (active)	inactive	inactive	inactive	inactive
N#Cc1ccc(C(=O)Nc2cccc(-c3ccc(CN4CCCC4)cc3)c2)cc1	-2%	13%	-2%	99% (active)	inactive	inactive	inactive	inactive
Cc1nc2nc(N)nc(N)c2c(C)c1Cc1cccc(C(F)(F)F)c1	23%	65% (active)	-2%	89% (active)	inactive	inactive	inactive	inactive
O=C([C@@H]1CCCCN1c1ccc([N+](=O)[O-])c2ccccc12)N1CCN(c2ncccn2)CC1	5%	50% (active)	5%	97% (active)	inactive	inactive	inactive	inactive
Cc1ccccc1CNc1noc(-c2c(-c3ccccc3)noc2C)n1	70% (active)	-4%	-2%	94% (active)	inactive	inactive	inactive	inactive
CN(C)CCNCc1cccc(-c2ccc3c(Nc4ccc(F)cc4Cl)ccnc3c2)c1	98% (active)	17%	1%	102% (active)	inactive	inactive	inactive	inactive
Cc1cc(C(=O)Nc2ccc3c(c2)CCN3C2CCN(Cc3cccc(F)c3F)C2)no1 (stereo not drawn)	94% (active)	0%	-4%	95% (active)	inactive	inactive	inactive	inactive
